Assay outcomes deposited in PubChem BioAssay by National Center for Advancing Translational Sciences (NCATS).
ATXN2 expr inh: reduces ATXN2 reporter expression in HEK-293 cells. HEK-293 ATXN2-luciferase reporter, luminescence, 24 h. Potency, µM (titrated, usually from 57 µM), most hits filed as inhibitors. actives 0.72% (n = 360,000). AID 1745845; further: nearly all actives have a fitted effect of over 55% in size
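qHTS (up to 57 uM final) was run with 24 h compound exposure of reporter cells at 37 °C. Each well was multiplexed: SteadyGlo luminescence measured ATXN2-luciferase expression after a fluorogenic Gly-Phe-AFC viability readout (25 uM final).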
MCF10A rerep: induces DNA re-replication in MCF 10a normal breast cells. actives 2.9% (n = 350,000). Potency, µM (top dose mostly 46.1 µM), actives largely listed as activators. MCF 10A DNA re-replication, Hoechst nuclear intensity, 48 h. AID 624296; further: nearly all actives have a fitted effect of over 50% in size
PINK1 expr mod: changes PINK1 expression. PINK1 immunofluorescence, high-content cytometry, 24 h. Potency, µM (top dose mostly 76.6 µM), actives largely listed as activators. actives 0.2% (n = 410,000); active means well fitted activation curve with a large enough effect; inconclusive means small, poorly fitted or top-dose-only effect; cell line not stated here; further: nearly all actives have a fitted effect of over 65% in size
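Cells are seeded, rested 12 hours, then given compound at five concentrations or DMSO for 24 hours. After fixation, blocking and antibody staining, PINK1 amount and mitochondrial localization are scored; CCCP serves as control.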
ATXN viability: viability counter-screen for ATXN expression inhibitors; S2 cells (HEK-293 line with an ATXN2-luciferase reporter) viability, CellTiter-Fluor protease fluorescence, 24 h; Potency, µM (highest dose often 56.7 µM), usual class: cytotoxic; actives 0.49% (n = 400,000); further: nearly all actives have a fitted effect of over 40% in size
IL-1B inflam inh: blocks inflammasome-driven IL-1 beta release. actives 4.7% (n = 360,000). AID 743279. activity change, % at 57.5 µM. THP-1 LPS/ATP IL-1B secretion, AlphaLISA, 16 h; stronger effect = lower value; in the data active means activity change below about -50%; inconclusive means mostly about -30% to -49%
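Secreted IL-1B measured by AlphaLISA bead assay after 16 h compound exposure of THP-1 cells; compounds (final up to 57.5 uM) added 1 h before LPS (250 ng/mL) and ATP (1.25 mM) stimulation; lower signal means less secretion.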
SW480 rerep: DNA re-replication induction in SW480 cells; actives 1.8% (n = 340,000); SW480 DNA re-replication, Hoechst DNA content imaging, 48 h; Potency, µM (doses to about 46.1 µM), most hits filed as activators; further: nearly all actives have a fitted effect of over 55% in size
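Image-based DNA-content assay: after two days of treatment, nuclei were labelled with the DNA dye Hoechst and imaged, and hits were compounds raising the count of nuclei showing high fluorescence intensity.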
A number is an active result; 0 = inactive; ? = inconclusive; - = no result given; [ ] = dose if it differs, or a comment. In the library only some 7.1% were active in any assay of this set; here they are far more common. Unless noted, the call rests on the fitted dose curve; in most records, active means well fitted curve in the direction sought with a large enough effect; inconclusive means small, poorly fitted or top-dose-only effect, or another doubt; inactive means no such curve, though single readings can be large; an effect the other way counts as inactive or inconclusive.

SMILES | ATXN2 expr inh | MCF10A rerep | PINK1 expr mod | ATXN viability | IL-1B inflam inh | SW480 rerep
COc1ccccc1-c1nnc(NC(=O)c2ccc3c(c2)OCO3)s1 | 0 | ? | 0 | ? | 0 | 5.8µM
CN(C)CCN(C(=O)/C=C/c1cccs1)c1nc2ccc(F)cc2s1 | 0 | 0 | 0 | ? | -66 | ?
COc1cc(OC)c(OC)cc1CN1CCOc2ccc(CN3C[C@@H](C)O[C@@H](C)C3)cc2C1 | - | - | 0 | 0 | - | -
CCNC(=O)Nc1ccc(Oc2ncnc(N)c2C=NOC)cc1Cl | 0 | - | - | - | - | -
Cc1ccc(C(=O)CSc2nnc3ccccn23)c(C)c1 | 0 | 0 | 0 | 0 | 0 | 0
Cc1cccc(C(=O)Nc2cccc(C(=O)N/N=C/c3ccc4c(c3)OCO4)c2)c1 | 0 | 13µM | 0 | ? | 0 | 23µM
Cc1ccccc1CN1CCc2nnc(C(C)NC(=O)C3CCN(C)CC3)n2CC1 (centres undefined) | - | - | 0 | 0 | - | -
Cn1c(=O)c2c(SCC(=O)Nc3ccccc3C(F)(F)F)nc(C3CCCC3)nc2n(C)c1=O | 0 | - | 0 | 0 | - | -
CCOC(=O)c1c(C)c(C(=O)Nc2cc(F)ccc2F)c(C)n1C | 0 | 10.3µM | 0 | 0 | 0 | 23.1µM
CCC(=O)Nc1ccc2c(c1)OC[C@@H](C)N(Cc1ccccc1F)C[C@@H](C)[C@@H](OC)CN(C)C2=O | - | - | - | - | 0 | -
Cc1cccc(Nc2nnc(SC/C(O)=C(\C#N)c3nc4ccccc4[nH]3)s2)c1 | 0 | 16µM | 0 | 0 | 0 | 0
CC1CCC2C(=O)N(c3ccc(C(=O)Oc4cccc5cccnc45)cc3)C(=O)C2C1 (centres undefined) | 0 | ? | 0 | - | -86 | 0
O=C(NNC(=O)C12CC3CC(CC(C3)C1)C2)c1cnccn1 | 0 | 0 | 0 | ? | 0 | 0
CC(/C=C1\SC(=S)N(NC(=O)c2ccncc2)C1=O)=C\c1ccccc1 | 0 | 0 | 0 | 0 | -79.0 | 0
CC(C)Cc1ccc(CN2CCCC(NC(=O)Cn3cnnn3)C2)cc1 (centres undefined) | 0 | ? | 0 | 0 | 0 | 0
Cc1ccc(NC(=O)CSc2nnc(-c3ccoc3C)n2CCCN(C)C)cc1Cl | 0 | 0 | 0 | 0 | -61 | 0
CCN(CC)S(=O)(=O)c1ccc2c(c1)N(CC(=O)N1CCN(c3ccc(Cl)cc3)CC1)C(=O)CO2 | 0 | - | 0 | ? | - | -
Cc1nnc(NCc2n[nH]c(=O)c3ccccc23)c2ccccc12 | ? | ? | 0 | ? | -101 | ?
Cc1cc(C)c2c(N)c3cccc(C)c3nc2n1 | 13µM | 21µM | 0 | - | -99 | 16µM
CC1=NN(c2cccc(C(=O)O)c2)C(=O)/C1=C\C=C/c1ccccc1 | ? | ? | 0 | ? | -102.6 | 0
O=c1c2sc3nc(N4CCOCC4)c4c(c3c2ncn1-c1ccccc1)CCCC4 | 0 | 0 | 0 | 0 | -60 | 0
CCN(CC(=O)NC1CCS(=O)(=O)C1)Cc1nc2c(Br)cc(Br)cc2c(=O)[nH]1 (centres undefined) | 0 | 0 | 0 | 0 | 0 | 0
CCC(C)(C)n1nnnc1C(c1ccc(C)cc1)N1CCCC1 (centres undefined) | 0 | ? | ? | 0 | 0 | 23.1µM
COc1cc(/C=N\NC(=O)c2cccc(Cl)c2)ccc1Oc1ccc([N+](=O)[O-])cn1 | 0 | ? | 0 | 0 | - | 20.6µM
CCCCCc1c(-c2ccccc2)ncn1CCc1ccccc1OC | 0 | - | ? | ? | 0 | -
SMILES | ATXN2 expr inh | MCF10A rerep | PINK1 expr mod | ATXN viability | IL-1B inflam inh | SW480 rerep
Cc1ccc(Cl)c(OCCCCN(C)Cc2ccccc2)c1 | ? | 0 | ? | - | -56.9 | 0
COc1ccc2[nH]c3nc(SCC(=O)Nc4cccc(NC(C)=O)c4)nnc3c2c1 | 0 | 21µM | 0 | 0 | -52 | 0
O=C(NCCCn1ccnc1)c1nn2c(C(F)(F)F)cc(-c3ccccc3)nc2c1Cl | 0 | 0 | 0 | 0 | ? | 6.5µM
CCCCNC(=O)CSc1nnc(C)c2c(C)n(-c3ccccc3)nc12 | ? | - | 0 | 0 | - | -
CC(=O)N(Cc1c(C)nn(-c2ccccc2)c1Cl)c1ccc(Cl)cc1 | 0 | 0 | 0 | 0 | 0 | 0
CCOC(=O)COc1ccc(C)cc1C(=O)c1ccn2nc(-c3ccc(Cl)cc3)cc2n1 | 0 | - | 0 | 0 | - | -
CN(C)c1ccc(CN(C(=O)COc2ccccc2)C2CCS(=O)(=O)C2)cc1 (centres undefined) | 0 | 0 | 0 | 0 | 0 | 0
CN(CCOc1ccccc1Cl)Cc1ccccc1 | 0 | ? | 0 | 0 | 0 | 0
COc1ccccc1C(=O)Nc1nnc(-c2ccc3c(c2)CCCC3)o1 | 0 | 0 | 0 | 0 | -63 | 0
Cc1nc2ccn(Cc3cccs3)c(=O)c2cc1C(=O)N1CCN(c2ccccc2)CC1 | 0 | - | 0 | 0 | - | -
Cc1cc(S(=O)(=O)Nc2ccc(C(=O)NCCCN3CCOCC3)cc2)ccc1F | 0 | 0 | 0 | 0 | 0 | 0
COc1ccc(-n2nnnc2-c2cccc(OC)c2)cc1 | 0 | 4.1µM | 0 | ? | 0 | 3.3µM
Cc1ccccc1-c1ccc(CN2CCc3nnc(C(NS(C)(=O)=O)C(C)C)n3CC2)cc1 (centres undefined) | - | - | 0 | 0 | - | -
Cc1ccc(NS(=O)(=O)c2sc3ccc(Cl)cc3c2C)cc1 | ? | ? | 0 | ? | -85 | 0
Cc1ccc(-n2[nH]c(C)c(N=Nc3cccc(-c4cccc(C(=O)O)c4)c3O)c2=O)cc1C | ? | - | - | 0 | - | -
O=C(C[C@H]1C[C@H](C(=O)N2CCCCC2)[C@@]2(CCc3ccccc3)c3[nH]c4cc(-c5ccco5)ccc4c3CCN2C1=O)NCCN1CCOCC1 | ? | 23µM | 0 | - | -58 | ?
Cc1cc(NC(=O)CSc2nc(-c3ccco3)cc(C(F)(F)F)n2)no1 | 0 | 3.3µM | 0 | ? | 0 | 0.73µM
OCC#CCSc1nnc(-c2ccccc2Br)o1 | 0 | 12µM | 0 | ? | 0 | ?
Cn1cccc1C(=O)NC(=O)COC(=O)c1ccc(S(C)(=O)=O)c([N+](=O)[O-])c1 | ? | 5.8µM | 0 | ? | -95 | 16µM
O=C(NCc1ccc(F)cc1)C1CCN(S(=O)(=O)c2ccc(Br)s2)CC1 | 0 | 0 | 0 | 0 | 0 | 0
CCNC(=S)N(CCc1c(C)[nH]c2ccc(C)cc12)Cc1cccs1 | 0 | ? | ? | ? | -53.3 | 0
CC1=C(C(=O)N(C(C)C)C(C)C)CC(CC(=O)NCc2cccc3ccccc23)C(=O)N1CCC1=CCCCC1 (centres undefined) | ? | - | 0 | - | -80.3 | -
COc1ccc(OC)c(NC(=O)N2c3ccccc3Sc3ccccc32)c1 | 0 | - | 0 | 0 | - | -
O=C(CNC(=O)c1ccc(Br)cc1)c1ccccc1 | 0 | 0 | 0 | 0 | -65 | ?
CC1C(=O)N(Cc2cn(CCC3OCCO3)nn2)CCS(=O)(=O)N1Cc1ccc(-c2ccc(Cl)cc2)cc1 (centres undefined) | ? | - | 0 | 31.6µM | 0 | -
CC(C)CN1CCN(C(=O)COC(=O)c2ccc(S(C)(=O)=O)c([N+](=O)[O-])c2)CC1 | 0 | - | 0 | 32µM | - | -
COC(=O)c1ccc(Cn2cc(/C=C\[N+](=O)[O-])c3ccccc32)o1 | ? | ? | 0 | ? | -102 | ?
